Only some compounds are listed: those with a hit (about 21% of all), similar ones and a draw of the others.
AMA1 RON2 block = disrupts binding of P. falciparum AMA1 to RON2. AlphaScreen AMA1-biotinylated RON2 peptide binding. Potency, µM (titrated, usually from 58.2 µM), for the others: top-dose activity change, negative = inhibition, most hits filed as inhibitors. hit rate 0.2% among 360,000;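 note: potency is the fitted concentration of half-maximal effect; 0% = vehicle wells and -100% = peptide control; nearly all actives have a fitted effect of over 45% in size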
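AMA1 (3D7) with his tag at 25 nM final met compounds first, then biotinylated RON2 peptide at 25 nM; detection used donor plus acceptor beads, 10 µg/mL apiece, read by AlphaScreen after 30 min at room temperature.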
Pf growth 48h = inhibits P. falciparum growth in the first generation, 48 h; P. falciparum luciferase growth in erythrocytes, 48 h; hit rate 5.9% among 310,000; AID 504832; Potency, µM (titrated, usually from 28.7 µM), for the others: top-dose activity change, negative = inhibition, actives largely listed as inhibitors; note: potency is the fitted concentration of half-maximal effect; % is set by controls: 0 for no effect and ±100 for the full control effect
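Cell-based growth assay: transgenic P. falciparum expressing firefly luciferase, cultured in red cells within RPMI 1640 containing 0.5% w/v Albumax, 24 mM bicarbonate and gentamycin. A drop in luciferase activity indicates inhibition.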
Cycloheximide cs = counter-screen for Shiga toxin inhibitors: cycloheximide protein synthesis inhibition | cell reporter, cycloheximide protein synthesis inhibition counterscreen | max response, % | hit rate 12% among 300,000 | AID 2314; in the data active = max response mostly above about 13%, no sharp cut-off; inactive = mostly below about 14%; note: read at 38.3 µM for the half of the compounds with a filed dose; 0% is about no effect
Pf growth 96h = inhibits malaria parasite growth, 96 h | P. falciparum luciferase reporter growth, 96 h | Potency, µM (doses to about 28.7 µM), without a hit: at the top dose activity change, negative = inhibition, most hits filed as inhibitors | hit rate 6.9% among 320,000 | AID 504834; note: potency is the fitted concentration of half-maximal effect; % is set by controls: 0 for no effect and ±100 for the full control effect
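P. falciparum expressing integrated firefly luciferase, in erythrocytes at 2% hematocrit, 0.05% parasitemia, incubated with compounds 96 h at 37 C, 5% CO2. Growth inhibition read as loss of luminescence; two-generation exposure targets delayed-death apicoplast inhibitors.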
HCV inh = HCV inhibition | Huh7.5.1 HCVcc-Cre infection, luciferase reporter, 44 h | Potency, µM (highest dose often 41.8 µM), for the others: top-dose activity change, negative = inhibition, usual class: inhibitors | hit rate 3.4% among 340,000 | AID 651820; note: potency is the fitted concentration of half-maximal effect; % is set by controls: 0 for no effect and ±100 for the full control effect
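Reporter virus HCVcc-Cre (~0.5 moi) infects cells exposed to compound; seeding density 1,000 cells/well with 4 h settling beforehand. Luminescence, 15 sec read, taken 44 h post-infection following a 15 min RT substrate incubation.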
Shiga toxin inh = Shiga toxin inhibition | AID 2315 | hit rate 9.2% among 290,000 | inhibition, % at 38.7 µM | Vero cells, Shiga toxin protein synthesis inhibition reporter; in the data active = inhibition mostly above about 28%, no sharp cut-off; inactive = mostly below about 43%; note: 0% is about no effect
The depositor's hits bear a star; [ ] = remark or other dose. Unless noted, calls come from the whole dose curve; as a rule, active = well fitted curve in the direction sought with a large enough effect; inconclusive = small, poorly fitted or top-dose-only effect, or another doubt; inactive = no such curve, though single readings can be large; an effect the other way counts as inactive or inconclusive.

`CN(C(=O)/C=C/c1ccc2c(c1)OCO2)c1ccccc1` gave AMA1 RON2 block 2%, Pf growth 48h 82%, Cycloheximide cs 42*, Pf growth 96h inconclusive, HCV inh 8% and Shiga toxin inh 92*.
Screening Cc1cccc(C)c1OCc1nc2ccccc2[nH]1 returned AMA1 RON2 block -14%, Pf growth 48h -19%, Cycloheximide cs 3, Pf growth 96h inconclusive, HCV inh -6% and Shiga toxin inh 0.
For CC(=NCc1ccco1)c1c(C)[nH]n(-c2nc3ccccc3s2)c1=O the results were AMA1 RON2 block 1%, Pf growth 48h 185%, Cycloheximide cs 48*, Pf growth 96h inconclusive, HCV inh -5% and Shiga toxin inh 56*.
For O=C(/C=C/c1cccs1)NC(=S)Nc1ccccc1 the results were AMA1 RON2 block 5%, Pf growth 48h 14%, Cycloheximide cs 32*, Pf growth 96h -13%, HCV inh 12% and Shiga toxin inh 123*.
Screening Cc1occc1C(=O)Nc1ccc(OCc2ccccc2)cc1 returned AMA1 RON2 block -4%, Pf growth 48h -4%, Cycloheximide cs 4, Pf growth 96h 18%, HCV inh -19% and Shiga toxin inh 21.
Screening O=C(c1ccc(C(F)(F)F)cc1)C1CCCN(C(=O)CN2CCCC2=O)C1 (configuration not stated) returned AMA1 RON2 block 2%, Pf growth 48h -2%, Cycloheximide cs -4, Pf growth 96h 14%, HCV inh 23% and Shiga toxin inh -12.
Screening COc1ccc(NC(=O)/C(=C/c2ccc3c(c2)OCO3)NC(C)=O)cc1 returned AMA1 RON2 block 1%, Pf growth 48h 61%, Cycloheximide cs 72*, Pf growth 96h 460%, HCV inh -1% and Shiga toxin inh active.
Screening C/C(=N\NC(=O)CSc1nc2ccccc2o1)c1cccc(O)c1 returned AMA1 RON2 block 98%, Pf growth 48h 8%, Cycloheximide cs 2, Pf growth 96h 22%, HCV inh 9% and Shiga toxin inh 18.
Screening Oc1ccc(/C=N/Nc2cc(N3CCOCC3)nc(N3CCOCC3)n2)cc1O returned AMA1 RON2 block 30%, Pf growth 48h inconclusive, Cycloheximide cs -1, Pf growth 96h 29%, HCV inh inconclusive and Shiga toxin inh -8.
COC(=O)CNC(=O)c1cc(-c2ccncc2)nc2c(C)c(Cl)ccc12 was read as AMA1 RON2 block -16%, Pf growth 48h inconclusive, Cycloheximide cs -4, Pf growth 96h -55%, HCV inh inconclusive and Shiga toxin inh -18.
`COc1cc(CNC(=O)Nc2cccn3nc(COCCO)nc23)cc(OC)c1OC` gave AMA1 RON2 block 3%.
Screening Cn1c(=O)n(Cc2ccccc2)c(=O)c2c1nc1n2CCCN1CCc1ccccc1 returned AMA1 RON2 block -27%, Cycloheximide cs -9, Pf growth 96h 3.3µM*, HCV inh inconclusive and Shiga toxin inh -16.
For COc1cc2ncnc(NCCc3ccccc3)c2cc1OC the results were AMA1 RON2 block -9%, Pf growth 48h 10µM*, Cycloheximide cs -3, Pf growth 96h inconclusive, HCV inh 11µM* and Shiga toxin inh -11.
For CCC1CCCCN1CC(=O)Nc1cc(C)nn1-c1nc(C)cc(C)n1 (configuration not stated) the results were AMA1 RON2 block -1%, Pf growth 48h 5.2µM*, Cycloheximide cs -2, Pf growth 96h 0%, HCV inh inconclusive and Shiga toxin inh -8.
`CCOC(=O)CN1CC23C=CC(O2)C(C(=O)Nc2ccc(C(C)=O)cc2)C3C1=O` (configuration not stated) gave AMA1 RON2 block 0%, Pf growth 48h -1%, Cycloheximide cs 1, Pf growth 96h 12µM*, HCV inh -23% and Shiga toxin inh 7.
COc1cccc(C(=O)NCC2CCN(c3ccc(S(=O)(=O)N4CCOCC4)cc3)CC2)c1 was read as AMA1 RON2 block -13%, Pf growth 48h 12µM*, Cycloheximide cs 0, Pf growth 96h 5.2µM*, HCV inh inconclusive and Shiga toxin inh -23.
`Cc1ccc([C@H]2N[C@]3(CCCN(Cc4ccc(Br)cc4)C3=O)[C@H]3C(=O)N(C)C(=O)[C@@H]23)cc1` gave AMA1 RON2 block -10%.
Screening CN(C)c1ccc(/C=C(\C#N)C(=O)c2ccccc2)cc1 returned AMA1 RON2 block 10%, Pf growth 48h 6%, Cycloheximide cs 14*, Pf growth 96h 4%, HCV inh 9% and Shiga toxin inh 41.
O=C(c1ccc(F)cc1)N1CCN(c2cc(=O)[nH]nc2-c2ccccc2)CC1 was read as AMA1 RON2 block -7%, Pf growth 48h inconclusive, Cycloheximide cs -1, Pf growth 96h inconclusive, HCV inh 11% and Shiga toxin inh -8.
COCCN(C(=O)C1CC1)c1nnc(-c2ccc(C)cc2)s1 was read as AMA1 RON2 block -8%, Pf growth 48h 8%, Cycloheximide cs 6, Pf growth 96h inconclusive, HCV inh -22% and Shiga toxin inh 36.
CC(=O)c1ccccc1C(=O)N1CCCC(CNC(=O)c2ccc(F)cc2)C1 (configuration not stated) was read as AMA1 RON2 block 0%.
Cc1ccc2nc(NCCc3ccc(Cl)cc3)c3nncn3c2c1 was read as AMA1 RON2 block 3%, Pf growth 48h inconclusive, Cycloheximide cs -1, Pf growth 96h 37%, HCV inh -3% and Shiga toxin inh 6.
CCCCCn1c(=O)[nH]c2cc(C(=O)N3CCN(Cc4ccc5c(c4)OCO5)CC3)ccc2c1=O was read as AMA1 RON2 block 0%, Pf growth 48h -1%, Cycloheximide cs -4, Pf growth 96h -4%, HCV inh 2.8µM* and Shiga toxin inh -22.
O=C(c1cc(=O)c2ccccc2o1)N(Cc1ccccc1)C1CCS(=O)(=O)C1 (configuration not stated) was read as AMA1 RON2 block -6%, Pf growth 48h -13%, Cycloheximide cs 14, Pf growth 96h 7%, HCV inh 6% and Shiga toxin inh 34.
For NC(=O)c1ccc(NC(=O)CN2CCN(C(=O)c3ccco3)CC2)cc1 the results were AMA1 RON2 block -6%, Pf growth 48h 12%, Cycloheximide cs -7, Pf growth 96h 2.3µM*, HCV inh 11% and Shiga toxin inh -2.
Screening COc1ccc(CNC(=O)c2ccc(N3CCC4(CC3)CC(c3ccc(Cl)cc3)=NO4)c([N+](=O)[O-])c2)cc1 returned AMA1 RON2 block 0% and HCV inh 0.89µM*.
`Cc1noc(C)c1COc1ccc(C(=O)OCC(=O)c2ccc3c(c2)OCCO3)cc1` gave AMA1 RON2 block -21%, Pf growth 48h -5%, Cycloheximide cs 12, Pf growth 96h -52%, HCV inh 13% and Shiga toxin inh 2.
Screening Cc1[nH]n(-c2ncc(-c3ccccc3)s2)c(=O)c1C(c1ccc(Cl)cc1)C(C#N)C#N (configuration not stated) returned AMA1 RON2 block 8%, Pf growth 48h -1%, Cycloheximide cs 11*, Pf growth 96h inconclusive, HCV inh 0% and Shiga toxin inh -12.
Screening CC1CCc2c(sc(NC(=S)NC(=O)c3ccccc3)c2C#N)C1 (configuration not stated) returned AMA1 RON2 block 18%, Pf growth 48h 17%, Cycloheximide cs 21*, Pf growth 96h 51%, HCV inh -5% and Shiga toxin inh 65*.
